Where “and” joins values, the source holds several entries; their conditions need not be identical. Equal values may be shown once. Among all 5,500 compounds or so, about 2,000 (36%) were called active. Another 18% or so got no clear call; they are omitted. Cut-off read from the data, not from the text of the source: active = normalized growth mostly below about 0.91 (no sharp cut-off); inconclusive = no clear call, values can overlap the other calls; inactive = mostly above about 0.92. The list shows a part of the results.
Assay: chemical genetic growth profiling, strain panel (AID 1159580);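 note: tested at 20 µM; growth read once vehicle control cultures reached saturation at 30 °C; 1 = growth at the plate median or of vehicle wells; lower values mean less growth of the strain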
Conditions: S. cerevisiae deletion strains, growth OD

Measured: normalized growth

CC(C)=CCCC1(C)C=Cc2c(O)c3c(c(CC=C(C)C)c2O1)OC12C(=CCCC1C(C)(C)O[C@@]2(C/C=C(\C)C(=O)O)C(=O)O)C3=O (stereo partly specified)
0.263 (active) and 0.923 (inactive): locus YJL095W, strain BCK1, stronger effect = lower value
active: locus YAL026C, strain drs2, stronger effect = lower value 0.813 | locus YAL030W, strain snc1, stronger effect = lower value 0.915 | locus YBL061C, strain skt5, stronger effect = lower value 0.918 | locus YBR009C, strain hhf1, stronger effect = lower value 0.86 | locus YBR023C, strain chs3, stronger effect = lower value 0.844 | locus YBR229C, strain ROT2, stronger effect = lower value 0.903 | locus YBR231C, strain swc5, stronger effect = lower value 0.861 | locus YCL011C, strain gbp2, stronger effect = lower value 0.887 | locus YCL029C, strain bik1, stronger effect = lower value 0.907 | locus YDL035C, strain GPR1, stronger effect = lower value 0.782 | locus YDL074C, strain BRE1, stronger effect = lower value 0.685 | locus YDL101C, strain DUN1, stronger effect = lower value 0.834 | locus YDL192W, strain arf1, stronger effect = lower value 0.766 | locus YDR101C, strain arx1, stronger effect = lower value 0.869 | locus YDR137W, strain rgp1, stronger effect = lower value 0.498 | locus YDR159W, strain sac3, stronger effect = lower value 0.694 | locus YDR162C, strain NBP2, stronger effect = lower value 0.377 | locus YDR297W, strain sur2, stronger effect = lower value 0.861 | locus YDR318W, strain mcm21, stronger effect = lower value 0.81 | locus YDR335W, strain msn5, stronger effect = lower value 0.881 | locus YDR388W, stronger effect = lower value 0.884 | locus YDR392W, strain spt3, stronger effect = lower value 0.283 | locus YDR502C, strain sam2, stronger effect = lower value 0.864 | locus YEL003W, strain gim4, stronger effect = lower value 0.907 | locus YEL061C, strain CIN8, stronger effect = lower value 0.89 | locus YER015W, strain faa2, stronger effect = lower value 0.84 | locus YER111C, strain swi4, stronger effect = lower value 0.91 | locus YER155C, strain BEM2 (second series), stronger effect = lower value 0.546 | locus YER155C, strain BEM2, stronger effect = lower value 0.879 | locus YER167W, strain BCK2, stronger effect = lower value 0.807 | locus YGL086W, strain mad1, stronger effect = lower value 0.851 | locus YGL173C, strain kem1, stronger effect = lower value 0.701 | locus YGL248W, strain PDE1, stronger effect = lower value 0.792 | locus YGL253W, strain hxk2, stronger effect = lower value 0.85 | locus YGR078C, strain PAC10, stronger effect = lower value 0.753 | locus YGR135W, strain pre9, stronger effect = lower value 0.863 | locus YHR027C, strain rpn1, stronger effect = lower value 0.814 | locus YHR129C, strain ARP1, stronger effect = lower value 0.808 | locus YHR142W, strain chs7, stronger effect = lower value 0.702 | locus YIL066C, strain RNR3, stronger effect = lower value 0.804 | locus YJL095W, strain BCK1 (second series), stronger effect = lower value 0.609 | locus YJL164C, strain tpk1, stronger effect = lower value 0.86 | locus YJL166W, strain qcr8, stronger effect = lower value 0.851 | locus YJL187C, strain SWE1 (second series), stronger effect = lower value 0.789 | locus YJR043C, strain POL32, stronger effect = lower value 0.822
inactive: locus YAL021C, strain ccr4, stronger effect = lower value 0.996 | locus YBR021W, strain FUR4, stronger effect = lower value 1.03 | locus YBR171W, strain sec66, stronger effect = lower value 1 | locus YBR279W, strain paf1, stronger effect = lower value 0.933 | locus YCL016C, strain dcc1, stronger effect = lower value 0.92 | locus YCL069W, strain vba3, stronger effect = lower value 0.941 | locus YCR088W, strain abp1, stronger effect = lower value 0.988 | locus YDL005C, strain med2, stronger effect = lower value 1.03 | locus YDL040C, strain nat1, stronger effect = lower value 0.999 | locus YDL185W, strain tfp1, stronger effect = lower value 0.964 | locus YDR001C, strain nth1, stronger effect = lower value 0.999 | locus YDR069C, strain doa4, stronger effect = lower value 0.923 | locus YDR195W, strain ref2 1.12 | locus YDR334W, strain swr1, stronger effect = lower value 0.991 | locus YEL037C, strain rad23, stronger effect = lower value 0.987 | locus YEL061C, strain CIN8 (second series), stronger effect = lower value 0.963 | locus YER016W, strain bim1, stronger effect = lower value 0.957 | locus YER110C, stronger effect = lower value 0.953 | locus YFR010W, strain ubp6, stronger effect = lower value 0.919 | locus YGL078C, strain dbp3, stronger effect = lower value 0.998 | locus YGL167C, strain pmr1, stronger effect = lower value 0.996 | locus YGL227W, strain vid30, stronger effect = lower value 1.04 | locus YGL240W, strain doc1, stronger effect = lower value 0.989 | locus YGR252W, strain gcn5, stronger effect = lower value 0.902 | locus YHR013C, strain ard1, stronger effect = lower value 0.96 | locus YHR079C, strain IRE1 (second series), stronger effect = lower value 0.979 | locus YHR079C, strain IRE1, stronger effect = lower value 0.94 | locus YHR094C, strain hxt1, stronger effect = lower value 0.973 | locus YHR200W, strain rpn10, stronger effect = lower value 0.952 | locus YIL073C, strain SPO22, stronger effect = lower value 0.873 | locus YIL125W, strain kgd1, stronger effect = lower value 0.961 | locus YIR030C, strain dcg1, stronger effect = lower value 0.942 | locus YJL092W, strain hpr5, stronger effect = lower value 0.949 | locus YJL115W, strain asf1, stronger effect = lower value 1.04 | locus YJL129C, strain trk1, stronger effect = lower value 0.973 | locus YJL134W, strain LCB3, stronger effect = lower value 0.929 | locus YJL154C, strain vps35, stronger effect = lower value 1.01 | locus YJL168C, strain set2, stronger effect = lower value 0.971 | locus YJR066W, strain TOR1, stronger effect = lower value 0.909
0.501 (active) and 0.921 (inactive): locus YHR030C, strain SLT2, stronger effect = lower value

— PubChem BioAssay AID1159580 (chemical genetic matrix, 2015)
